Assay results published in PubChem BioAssay.
Activity calls are given as the source filed them.

Tests used:
[1] = test system: Plasmodium falciparum Sir2 (PF13_0152, Sir2A); assay: Plasmodium falciparum Sir2A binding compounds – biochemical, small-molecule microarray, 635 nm fluorescence, primary screen (AID 1098); settings: fluorescence 635 nm, higher = more signal;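 note: score merges spot fluorescence intensity with its signal-to-noise ratio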
[2] = probe aDKK1 binding to arrayed compounds – biochemical, biotinylated probe, 635/667 nm fluorescence, primary screen (AID 1099); settings: small-molecule microarray, higher = more signal;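 note: score merges 667nm spot fluorescence with signal to noise across triplicate slides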
[3] = probe aCHRDL2 binding to arrayed compounds – biochemical, biotinylated probe, 635/667 nm fluorescence, primary screen (AID 1100); settings: small-molecule microarray, higher = more signal
[4] = change in splice reporter luminescence, either direction, cell-based, HEK293, spliceosome inhibition project, primary screen (AID 1101); settings: HEK293 splicing luciferase reporter, 24 h, higher = more signal, called active from +8 up or from −8 down;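 note: HEK293 cells carrying a splicing-competent luciferase reporter gene; test concentration not given here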
[5] = biological target: Fibroblast growth factor 10 (Homo sapiens) (UniProt O15520); assay: compounds binding fibroblast growth factor 10 – biochemical, small-molecule microarray, 635 nm fluorescence, primary screen (AID 1102); settings: FGF10 binding, fluorescence 635 nm, higher = more signal
[6] = test system: glycogen synthase kinase-3 (GSK3A per assay name; protocol says GSK3B); assay: compounds binding glycogen synthase kinase-3 – biochemical, small-molecule microarray, 635 nm fluorescence, GSK3A, primary screen (AID 1103); settings: fluorescence 635 nm, higher = more signal; note: the record names both GSK3A and GSK3B
[7] = biological target: Epidermal growth factor receptor (Homo sapiens) (UniProt P00533); assay: compounds binding epidermal growth factor receptor – biochemical, small-molecule microarray, 635 nm fluorescence, primary screen (AID 1104); settings: EGFR binding, higher = more signal;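 note: score merges 667 nm emission intensity with spot signal to noise over triplicate slides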
[8] = biological target: Follistatin-related protein 3 (Homo sapiens) (UniProt O95633); assay: compounds binding follistatin-related protein 3 – biochemical, small-molecule microarray, 635 nm fluorescence, primary screen (AID 1105); settings: FSTL3 binding, higher = more signal;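 note: score merges emission near 667 nm and signal to noise per printed spot across three slides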
[9] = biological target: Dickkopf-related protein 1 (Homo sapiens) (UniProt O94907); assay: small molecules binding DKK1 protein – biochemical, small-molecule microarray, 635 nm fluorescence scan, primary screen (AID 1106); settings: higher = more signal;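 note: score merges emission near 667 nm with signal to noise over three replicate slides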
[10] = test system: Inhibin beta A chain (activin A); assay: small molecules binding activin A – biochemical, small-molecule microarray, 635 nm fluorescence scan, primary screen (AID 1107); settings: INHBA, higher = more signal;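 note: mouse activin A protein probed at 4.33 µg/mL on printed slides; score merges bound-protein fluorescence near 667 nm with spot signal-to-noise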
[11] = test system: Human papillomavirus type 1a protein E7 (residues 44-93); assay: small molecules binding HPV E7 44-93 – biochemical, small-molecule microarray, residues 44-93, 635 nm fluorescence, primary screen (AID 1108); settings: fluorescence 635 nm, higher = more signal;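 note: E7 fragment applied at 1 µg/mL in TBST for 1 h at 4 C; score combines spot fluorescence with its signal to noise ratio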
[12] = hepatitis C replication reporter changes, two-sided – Huh7 cells, luciferase reporter, HCV replication inhibitor project, primary screen (AID 1109); settings: Huh7 HCV replicon luciferase reporter, 48 h; higher = more signal;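 note: huh7 hepatoma cells harbouring a luciferase neomycin HCV replicon reporter; luciferase luminescence as measure of HCV replicon replication; test concentration not given here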
[13] = biological target: Left-right determination factor 2 (Homo sapiens) (UniProt O00292); assay: small molecules binding LEFTY2 protein – biochemical, small-molecule microarray, 635 nm fluorescence scan, primary screen (AID 1110); settings: higher = more signal
[14] = biological target: Calmodulin-1 (Homo sapiens) (UniProt P0DP23); assay: small molecules binding calmodulin-1 with EGTA – biochemical, small-molecule microarray, Cy5-labelled CALM1, profiling panel (AID 1111); settings: Cy5-CALM1 binding fluorescence, higher = more signal;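 note: labelled calmodulin applied in Tris saline Tween buffer holding calcium plus EGTA and DTT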
[15] = biological target: Calmodulin-1 (Homo sapiens) (UniProt P0DP23); assay: small molecules binding Ca-loaded calmodulin-1 – biochemical, small-molecule microarray, Cy5-labelled CALM1, plus calcium, artefact control for SMM control-protein annotation, profiling panel (AID 1112); settings: Cy5-CALM1 binding fluorescence, higher = more signal;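 note: score merges spot fluorescence with signal to noise from triplicate slides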
[16] = probe aWnt5a binding to arrayed compounds – biochemical, biotinylated probe, 635/667 nm fluorescence, primary screen (AID 1113); settings: small-molecule microarray, higher = more signal;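 note: score merges 667 nm fluorescence intensity with signal-to-noise per printed feature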
[17] = probe aShh binding to arrayed compounds – biochemical, biotinylated probe, 635/667 nm fluorescence, primary screen (AID 1114); settings: small-molecule microarray, higher = more signal;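 note: probe is biotin-labelled aShh protein from a stem cell growth factor screen; measures binding of labelled protein to compounds printed on the slide; score merges feature fluorescence at 667 nm with signal-to-noise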
[18] = probe aNog binding to arrayed compounds – biochemical, biotinylated probe, 635/667 nm fluorescence, primary screen (AID 1115); settings: small-molecule microarray, higher = more signal;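 note: probe is biotinylated aNog protein used at 0.15 µg/mL for 1 h at 4 C; z-score combines 667 nm fluorescence of each spot with its signal to noise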
[19] = biological target: Torsin-1A-interacting protein 1 (Homo sapiens) (UniProt Q5JTV8); assay: compound microarray binding of lysate hLAP1 – cell lysate, small-molecule microarray, COS7 lysate, 635/667 nm fluorescence, primary screen (AID 1116); settings: 635 nm fluorescence, higher = more signal
[20] = biological target: Alpha-bungarotoxin (Bungarus multicinctus) (UniProt P60615); assay: compounds binding labelled alpha-BTX control protein – biochemical, small-molecule microarray, Alexa647 label, 635/667 nm fluorescence, artefact control for SMM control protein annotation, profiling panel (AID 1117); settings: alpha-BTX-A647 binding fluorescence, higher = more signal
Chain of Alpha-bungarotoxin (Bungarus multicinctus) (P60615 whole entry, looked up): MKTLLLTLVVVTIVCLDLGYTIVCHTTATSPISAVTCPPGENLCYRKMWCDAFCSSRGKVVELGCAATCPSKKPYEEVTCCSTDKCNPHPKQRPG

Chain of Fibroblast growth factor 10 (Homo sapiens) (O15520 whole entry, looked up): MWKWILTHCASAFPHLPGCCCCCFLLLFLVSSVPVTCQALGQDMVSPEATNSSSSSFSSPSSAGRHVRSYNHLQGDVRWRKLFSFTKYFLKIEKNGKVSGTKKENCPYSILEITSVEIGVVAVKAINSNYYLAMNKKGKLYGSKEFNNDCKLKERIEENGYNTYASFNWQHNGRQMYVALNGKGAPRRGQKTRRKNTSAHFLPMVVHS
Chain of Follistatin-related protein 3 (Homo sapiens) (O95633 whole entry, looked up): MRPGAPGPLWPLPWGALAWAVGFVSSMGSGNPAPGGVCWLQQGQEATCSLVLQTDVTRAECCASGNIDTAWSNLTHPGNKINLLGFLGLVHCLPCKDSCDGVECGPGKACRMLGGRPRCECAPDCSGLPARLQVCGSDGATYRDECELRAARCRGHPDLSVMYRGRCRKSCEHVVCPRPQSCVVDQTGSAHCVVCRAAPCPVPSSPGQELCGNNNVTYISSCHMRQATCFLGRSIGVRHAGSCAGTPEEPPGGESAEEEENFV
Chain of Left-right determination factor 2 (Homo sapiens) (O00292 whole entry, looked up): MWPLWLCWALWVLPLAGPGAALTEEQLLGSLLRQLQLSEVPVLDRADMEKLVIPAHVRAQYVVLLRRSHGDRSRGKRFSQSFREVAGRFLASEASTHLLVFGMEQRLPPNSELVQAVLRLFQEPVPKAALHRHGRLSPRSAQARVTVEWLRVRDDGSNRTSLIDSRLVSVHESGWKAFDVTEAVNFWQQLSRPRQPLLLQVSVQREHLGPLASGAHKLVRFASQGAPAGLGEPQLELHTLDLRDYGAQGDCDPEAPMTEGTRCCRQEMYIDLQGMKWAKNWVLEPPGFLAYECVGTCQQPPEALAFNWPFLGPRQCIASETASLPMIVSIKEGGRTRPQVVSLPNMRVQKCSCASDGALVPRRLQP
Chain of Epidermal growth factor receptor (Homo sapiens) (P00533 whole entry, looked up): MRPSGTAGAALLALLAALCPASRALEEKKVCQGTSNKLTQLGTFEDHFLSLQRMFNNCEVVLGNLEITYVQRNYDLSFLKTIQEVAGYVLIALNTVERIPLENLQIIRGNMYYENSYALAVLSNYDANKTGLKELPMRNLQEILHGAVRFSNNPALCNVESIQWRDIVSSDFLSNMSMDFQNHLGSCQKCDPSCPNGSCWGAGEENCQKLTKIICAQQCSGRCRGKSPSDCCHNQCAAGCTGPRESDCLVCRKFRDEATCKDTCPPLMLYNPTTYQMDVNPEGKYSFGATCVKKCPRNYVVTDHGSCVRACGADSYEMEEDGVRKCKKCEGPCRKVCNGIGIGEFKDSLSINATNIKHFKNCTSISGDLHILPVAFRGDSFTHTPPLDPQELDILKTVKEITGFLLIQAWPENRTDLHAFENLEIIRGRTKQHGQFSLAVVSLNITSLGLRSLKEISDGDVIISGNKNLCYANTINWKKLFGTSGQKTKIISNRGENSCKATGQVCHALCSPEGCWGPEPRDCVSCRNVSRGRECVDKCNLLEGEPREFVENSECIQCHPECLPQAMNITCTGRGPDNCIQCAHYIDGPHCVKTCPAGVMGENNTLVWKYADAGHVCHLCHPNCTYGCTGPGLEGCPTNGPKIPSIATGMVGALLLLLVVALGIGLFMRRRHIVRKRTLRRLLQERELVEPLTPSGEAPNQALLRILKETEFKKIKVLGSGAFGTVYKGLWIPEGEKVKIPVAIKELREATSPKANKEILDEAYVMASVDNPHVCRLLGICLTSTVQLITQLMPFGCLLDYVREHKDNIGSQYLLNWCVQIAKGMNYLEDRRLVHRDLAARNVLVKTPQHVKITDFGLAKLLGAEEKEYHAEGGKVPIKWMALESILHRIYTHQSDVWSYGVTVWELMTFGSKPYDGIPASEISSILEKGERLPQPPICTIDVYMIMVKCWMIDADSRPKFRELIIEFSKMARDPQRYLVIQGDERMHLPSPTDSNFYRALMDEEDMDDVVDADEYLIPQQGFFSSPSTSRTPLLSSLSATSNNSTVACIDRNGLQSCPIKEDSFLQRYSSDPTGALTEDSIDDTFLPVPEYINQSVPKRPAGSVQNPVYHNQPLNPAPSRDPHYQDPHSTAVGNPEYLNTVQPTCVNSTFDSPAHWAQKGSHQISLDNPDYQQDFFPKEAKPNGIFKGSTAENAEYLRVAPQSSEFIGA
Chain of Torsin-1A-interacting protein 1 (Homo sapiens) (Q5JTV8 whole entry, looked up): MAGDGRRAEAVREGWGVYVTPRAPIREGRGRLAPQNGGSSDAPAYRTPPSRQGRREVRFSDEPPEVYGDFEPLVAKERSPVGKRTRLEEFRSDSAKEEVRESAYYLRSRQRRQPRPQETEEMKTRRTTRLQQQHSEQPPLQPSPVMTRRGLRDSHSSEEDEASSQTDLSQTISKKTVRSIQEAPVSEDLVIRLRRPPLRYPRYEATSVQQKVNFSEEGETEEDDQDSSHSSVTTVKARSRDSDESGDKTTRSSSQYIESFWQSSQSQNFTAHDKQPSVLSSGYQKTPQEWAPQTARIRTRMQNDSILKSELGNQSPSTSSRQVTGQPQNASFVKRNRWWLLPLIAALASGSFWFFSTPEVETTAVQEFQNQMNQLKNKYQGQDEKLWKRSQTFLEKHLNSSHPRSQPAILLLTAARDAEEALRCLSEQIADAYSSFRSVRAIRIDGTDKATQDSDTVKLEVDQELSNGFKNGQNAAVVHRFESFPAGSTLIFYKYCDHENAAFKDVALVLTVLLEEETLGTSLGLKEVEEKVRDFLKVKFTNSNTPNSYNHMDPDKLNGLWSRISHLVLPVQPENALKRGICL
Chain of Dickkopf-related protein 1 (Homo sapiens) (O94907 whole entry, looked up): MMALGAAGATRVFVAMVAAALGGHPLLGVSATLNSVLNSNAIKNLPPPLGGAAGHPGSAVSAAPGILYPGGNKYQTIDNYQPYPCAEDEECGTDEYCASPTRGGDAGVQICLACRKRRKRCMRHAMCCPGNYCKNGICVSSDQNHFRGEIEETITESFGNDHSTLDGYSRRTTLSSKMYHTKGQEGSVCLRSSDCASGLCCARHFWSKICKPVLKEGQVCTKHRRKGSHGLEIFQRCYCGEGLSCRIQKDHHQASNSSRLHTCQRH

Structure (SMILES) | composite z-score [1] | composite z-score [2] | composite z-score [3] | z-score [4] | composite z-score [5] | composite z-score [6] | composite z-score [7] | composite z-score [8] | composite z-score [9] | composite z-score [10] | composite z-score [11] | z-score [12] | composite z-score [13] | composite z-score [14] | composite z-score [15] | composite z-score [16] | composite z-score [17] | composite z-score [18] | composite z-score [19] | composite z-score [20]
CCOC(=O)C[C@H]1[C@H](OC(=O)c2ccc(C(=O)c3ccccc3)cc2)[C@@H](NC(=O)CC(C)C)c2cc(OCCCO)ccc2N1C(=O)c1ccc2ccccc2n1 | 0.366 | -0.0449 | -0.399 | -0.202 (inactive) | 0.811 | 1.25 | 0.373 | 1.41 | 1.09 | 0.241 | 1.15 | -1.22 | 0.592 | 0.711 | -0.297 | -0.0704 | -0.0793 | -0.318 | 0.547 | 0.719
[N-]=[N+]=NCc1ccccc1C[C@]1(C(N)=O)COC(c2ccc(OCCCO)cc2)=N1 | 0.806 | 1.13 | 1.36 | -1.52 (inactive) | 0.23 | 0.812 | -1.04 | -0.0511 | -0.2 | 0.636 | 0.202 | -0.17 | -0.993 | 2.01 | 1.2 | -0.0286 | -0.0441 | -0.169 | 2.59 | 1.58
O=C(c1ccccc1)N1C(=O)[C@@]2(Cc3ccccc31)N=C(c1ccc(OCCCO)cc1)O[C@H]2c1ccccc1 | 1.64 | 1 | 0.965 | -0.663 (inactive) | 1.06 | 1.33 | 0.782 | 1.22 | 0.973 | 0.992 | 1.03 | -2.77 | 0.643 | 0.661 | -0.502 | 0.0919 | -0.369 | 1.57 | 1.61 | 0.902
C=C(CCCC)/C(=C/C[C@@H](OC(=O)c1ccncc1)c1ccc(OCCO)cc1)c1cc(C(=O)OC)ccc1OC | 0.0247 | 0.0101 | -0.287 | 0.489 (inactive) | 0.876 | 0.605 | -0.0331 | 0.937 | 0.135 | 0.218 | 1.41 | -1.91 | -0.0304 | 0.168 | -0.959 | -0.166 | -0.138 | -0.144 | 0.883 | 0.311
O=C1C2C=CC(C(O)Cc3ccccc3)N(n3cnnc3)C2C(=O)N1Cc1ccccc1 (stereo not given) | 0.386 | 0.73 | 0.868 | -0.195 (inactive) | 0.33 | 0.0704 | -0.216 | -0.294 | -0.387 | 0.825 | 0.625 | -0.53 | -0.262 | 0.841 | 0.471 | 0.127 | -0.007 | 0.908 | 0.955 | 0.165
COc1cc2c(cc1O)C(C1CC1)N(Cc1sc3ccccc3c1Cl)CC2 (stereo not given) | 1.25 | 0.147 | 0.652 | -1.57 (inactive) | -0.326 | 0.135 | -0.0122 | -0.05 | -0.467 | 1.48 | 1.39 | -2.87 | -0.423 | 0.131 | 0.469 | -0.0977 | 0.0062 | 0.173 | 1.26 | 0.281
CCCCCN1CC=CC23O[C@@H]4C=CCCOC(=O)C4[C@H]2C(=O)N(CCCCCO)[C@@H]3C1=O (stereo not given in full) | -0.158 | -0.287 | 0.249 | -0.978 (inactive) | -0.8 | -0.299 | -1.16 | -1.15 | -0.503 | 0.516 | -0.168 | -0.605 | -0.368 | -0.339 | -0.578 | -0.096 | -0.243 | -0.178 | 0.884 | -0.99
CO[C@H]1O[C@H](CO)[C@@H](OC(=O)Nc2ccc(Oc3ccccc3)cc2)[C@H](OC(=O)Nc2ccc3c(c2)OCO3)[C@H]1OC(=O)Nc1ccc2c(c1)OCO2 | 1.26 | 0.86 | 0.992 | -1.61 (inactive) | 1.33 | 1.31 | 0.318 | 1.2 | 0.612 | 0.944 | 1.3 | -0.289 | 0.467 | 1.96 | -0.207 | 0.105 | -0.183 | 0.414 | 1.62 | 2.13
C=CCNC(=O)[C@H]1[C@@H]2C(=O)O[C@@H](c3ccccc3)[C@@H](c3ccccc3)N2[C@@H](c2ccccc2OCCO)[C@]12C(=O)Nc1ccc(C#CCC(C(=O)OC)C(=O)OC)cc12 | 0.797 | 0.309 | 0.973 | -2.39 (inactive) | 1.26 | 1.33 | 1.15 | 1.37 | 1.23 | 0.568 | 1.46 | -2.33 | 1.07 | 2.02 | 1.24 | 0.0914 | 0.224 | 0.46 | 1.37 | 2.13
O=C1NC(=O)C2C1C=CC(C(O)c1cc(C(F)(F)F)cc(C(F)(F)F)c1)N2Nc1ccccn1 (stereo not given) | 1.57 | -0.0616 | -0.387 | 1.35 (inactive) | 0.163 | -0.164 | 0.22 | 0.431 | 0.0665 | 1.33 | -0.2 | -0.345 | 0.274 | -0.0336 | -0.531 | -0.0165 | -0.214 | 0.566 | 1.88 | 0.143
COCC(=C=CC[C@@H](O)c1cccc(OCCO)c1)C[C@@H](O)c1ccccn1 | 0.976 | -0.193 | -0.355 | 0.758 (inactive) | 0.751 | 0.175 | 0.101 | 0.167 | 0.307 | 0.565 | -0.768 | 0.0065 | 0.493 | -0.301 | -0.0023 | -0.0459 | -0.221 | -0.388 | 1.15 | 0.216
C=CCC(OC(C)=O)[C@@H]1[C@@H](N(Cc2cccc3ccccc23)C(=O)c2ccc(-c3ccccc3)cc2)c2cc(OCCCO)ccc2N1C(=O)c1ccc2ccccc2c1 (stereo not given in full) | -0.101 | 0.25 | 0.357 | -0.157 (inactive) | 0.0842 | 0.293 | 0.24 | 0.476 | -0.601 | 1.28 | 0.564 | 0.098 | -0.164 | 0.268 | 0.544 | -0.0196 | -0.0709 | 0.223 | 0.923 | -0.0516
